# Measured values from PubChem BioAssay (NCATS).
# Results filed as inconclusive are left out. Active and inactive are the calls of the source. Calls follow the shape of the dose curve; as a rule, active = well fitted inhibition curve with a large enough effect; inconclusive = small, poorly fitted or top-dose-only effect; inactive = flat fitted curve, though single readings scatter.
# Test system: PC26
# Experiment: qHTS profiling for inhibitors of Plasmodium falciparum proliferation (AID 504749); also: nearly all actives have a fitted effect of over 60% in size;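 as to activity, negative = inhibition: 0% = DMSO vehicle and full inhibition = artemisinin control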
# Conditions: P. falciparum in erythrocytes, SYBR Green DNA, 72 h; series mostly up to 28.7 µM; activity, negative = inhibition: at the top concentration
# Procedure, shortened: (§1)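 Readout was DNA-dye fluorescence from lysed cultures, ex 485/em 535 nm. Parasitized red cells had grown 72 h with compound; data scaled between 0.29 uM artemisinin and DMSO wells and corrected using vehicle-only plates.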
# Potency is read from the fitted curve at half-maximal effect.
SMILES,"activity, negative = inhibition",Potency
CCC1(c2ccccc2)C(=O)NCNC1=O,-1.58% (inactive),–
O=C(Nc1ccc([N+](=O)[O-])cc1Cl)c1cc(Cl)ccc1O,-9.07% (inactive),–
NC12CC3CC(CC(C3)C1)C2,1.84% (inactive),–
CCCCc1oc2ccccc2c1C(=O)c1cc(I)c(OCCN(CC)CC)c(I)c1,–,9.53 µM (active)
OCCN1CCN(CCCN2c3ccccc3Sc3ccc(C(F)(F)F)cc32)CC1,–,6.75 µM (active)
Cc1cc(C(C)(C)C)cc(C)c1CC1=NCCN1,-18.5% [at 12.8 µM] (inactive),–
CC(CCc1ccc(O)cc1)NCCc1ccc(O)c(O)c1 (stereo unspecified),0.49% (inactive),–
Clc1ccc2c(c1)C(N1CCNCC1)=Nc1ccccc1O2,-17.1% (inactive),–
COc1cc2c(c(OC)c1OC)-c1ccc(OC)c(=O)cc1[C@@H](NC(C)=O)CC2,-8.08% (inactive),–
Cn1c(=O)c2[nH]cnc2n(C)c1=O,2.58% (inactive),–
Cc1cn([C@H]2C[C@H](N=[N+]=[N-])[C@@H](CO)O2)c(=O)[nH]c1=O,-2.63% (inactive),–
CC#C[C@]1(O)CC[C@H]2[C@@H]3CCC4=CC(=O)CCC4=C3[C@@H](c3ccc(N(C)C)cc3)C[C@@]21C,–,13.5 µM (active)
CCOC(=O)Nc1ccc(NCc2ccc(F)cc2)nc1N,–,19 µM (active)
CCOC(=O)c1ncn2c1CN(C)C(=O)c1cc(F)ccc1-2,11.1% (inactive),–
CN1CCC(=C2c3ccccc3C=Cc3ccccc32)CC1,-0.217% (inactive),–
O=C1c2c(O)ccc(O)c2C(=O)c2c(NCCNCCO)ccc(NCCNCCO)c21,–,6.42 µM (active)
CC1(CN2CCC(n3c(=O)[nH]c4ccccc43)CC2)OCc2ccccc2-n2cccc21 (stereo unspecified),–,12 µM (active)
COc1ccccc1N1CCN(CC(O)COc2cccc3ccccc23)CC1 (stereo unspecified),-10.8% (inactive),–
CN1CCN2c3ccccc3Cc3ccccc3C2C1 (stereo unspecified),9.09% (inactive),–
CN(Cc1cnc2nc(N)nc(N)c2n1)c1ccc(C(=O)N[C@@H](CCC(=O)O)C(=O)O)cc1,3.79% (inactive),–
COc1ccccc1OCC(O)CN1CCN(CC(=O)Nc2c(C)cccc2C)CC1 (stereo unspecified),-16% (inactive),–

# Test system: PC49
# Experiment: as above
# Conditions: P. falciparum in erythrocytes, SYBR Green DNA, 72 h; series mostly up to 28.7 µM; activity, negative = inhibition: at the top concentration
# Procedure, shortened: as §1
SMILES,"activity, negative = inhibition",Potency
COc1ccc(CCN(C)CCCC(C#N)(c2ccc(OC)c(OC)c2)C(C)C)cc1OC (stereo unspecified),5.53% (inactive),–
Nc1c2c(nc3ccccc13)CCCC2,-3.17% (inactive),–
CCC1(c2ccccc2)C(=O)NCNC1=O,23.3% (inactive),–
O=C(Nc1ccc([N+](=O)[O-])cc1Cl)c1cc(Cl)ccc1O,-16.5% (inactive),–
NC12CC3CC(CC(C3)C1)C2,11.8% (inactive),–
Cc1cc(C(C)(C)C)cc(C)c1CC1=NCCN1,-3.66% [at 12.8 µM] (inactive),–
CC(CCc1ccc(O)cc1)NCCc1ccc(O)c(O)c1 (stereo unspecified),12.5% (inactive),–
Clc1ccc2c(c1)C(N1CCNCC1)=Nc1ccccc1O2,-4.6% (inactive),–
CC(COc1ccccc1)N(CCCl)Cc1ccccc1 (stereo unspecified),-17% (inactive),–
Clc1ccc(C(c2ccccc2Cl)C(Cl)Cl)cc1 (stereo unspecified),4.82% (inactive),–
COc1cc2c(c(OC)c1OC)-c1ccc(OC)c(=O)cc1[C@@H](NC(C)=O)CC2,5.52% (inactive),–
Cn1c(=O)c2[nH]cnc2n(C)c1=O,0.76% (inactive),–
CN(C)CCOC(c1ccccc1)c1ccccc1,-9.67% (inactive),–
Cc1cn([C@H]2C[C@H](N=[N+]=[N-])[C@@H](CO)O2)c(=O)[nH]c1=O,10.1% (inactive),–
O=c1[nH]cc(F)c(=O)[nH]1,-9.26% (inactive),–
CCOC(=O)c1ncn2c1CN(C)C(=O)c1cc(F)ccc1-2,1.44% (inactive),–
CC(C)NCC(O)COc1ccc(CCOCC2CC2)cc1 (stereo unspecified),3.24% (inactive),–
CNCCCC12CCC(c3ccccc31)c1ccccc12,-4.66% (inactive),–
CN1CCC(=C2c3ccccc3C=Cc3ccccc32)CC1,8.55% (inactive),–
O=C1c2c(O)ccc(O)c2C(=O)c2c(NCCNCCO)ccc(NCCNCCO)c21,-25.1% [at 12.8 µM] (inactive),–
CC1(CN2CCC(n3c(=O)[nH]c4ccccc43)CC2)OCc2ccccc2-n2cccc21 (stereo unspecified),-17.6% (inactive),–
COc1ccccc1N1CCN(CC(O)COc2cccc3ccccc23)CC1 (stereo unspecified),6.35% (inactive),–
CN1CCN2c3ccccc3Cc3ccccc3C2C1 (stereo unspecified),20% (inactive),–
CN(Cc1cnc2nc(N)nc(N)c2n1)c1ccc(C(=O)N[C@@H](CCC(=O)O)C(=O)O)cc1,–,0.178 µM (active)
COc1ccccc1OCC(O)CN1CCN(CC(=O)Nc2c(C)cccc2C)CC1 (stereo unspecified),7.97% (inactive),–
